Test results reported in PubChem BioAssay (Tox21).
Several values for one entry are separate records, joined by “and”; a condition that tells them apart may be missing. Identical values can stand only once. Records with an inconclusive call do not appear. Activity calls are given as the source filed them. Unless noted, calls come from the whole dose curve; as a rule, active = well fitted curve in the direction sought with a large enough effect in the repeat runs; inconclusive = weak or mixed curves; inactive = no such curve, though single readings can be large; an effect the other way counts as inactive or inconclusive.

Experiments:
[1] = qHTS assay to identify small molecule antagonists of the thyroid receptor (TR) signaling pathway - cell viability counter screen (AID 743064); note: nearly all actives have a fitted effect of over 50% in size
How it was run: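 Counter screen for cytotoxicity: compound plus T3 (1 nM final) on GH3.TRE-Luc cells, 23.5 h at 37 °C, then fluorescence viability readout with CellTiter-Fluor.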

[2] = qHTS assay to identify small molecule antagonists of the thyroid receptor (TR) signaling pathway (AID 743065); note: nearly all actives have a fitted effect of over 55% in size
How it was run: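 GH3.TRE-Luc rat pituitary cells carrying two TR response elements driving luciferase were plated for 4 h, given compound plus 1 nM T3 (final), and incubated 23.5 h at 37 C. ONE-Glo luminescence measured reporter inhibition; CellTiter-Fluor fluorescence tracked cytotoxicity.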

[3] = system: thyroid hormone receptor (rat, GH3 cells); experiment: qHTS assay to identify small molecule agonists of the thyroid receptor (TR) signaling pathway (AID 743066; calls by dose curve)
[4] = biological target: Estrogen receptor (Homo sapiens) (UniProt P03372); experiment: qHTS assay to identify small molecule antagonists of the estrogen receptor alpha (ER-alpha) signaling pathway (AID 743069; active = well fitted curve in the direction sought with a large enough effect in the signal ratio in the repeat runs, not every such curve was filed as active; the % refers to the signal ratio)
How it was run: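 Screening used a UAS-driven beta-lactamase reporter integrated into HEK293 cells expressing ER-alpha, stimulated with 17beta-estradiol alongside test compounds over 18 hr at 37C; signal came from LiveBLAzer B/G FRET fluorescence.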

[5] = qHTS assay to identify small molecule antagonists of the estrogen receptor alpha (ER-alpha) signaling pathway - cell viability counter screen (AID 743074; calls by dose curve; note: nearly all actives have a fitted effect of over 45% in size)
[6] = biological target: Estrogen receptor (Homo sapiens) (UniProt P03372); experiment: qHTS assay to identify small molecule agonists of the estrogen receptor alpha (ER-alpha) signaling pathway (AID 743075; calls by dose curve; note: potency is the fitted concentration of half-maximal effect)
[7] = biological target: Estrogen receptor (Homo sapiens) (UniProt P03372); experiment: qHTS assay to identify small molecule agonists of the estrogen receptor alpha (ER-alpha) signaling pathway using the BG1 cell line (AID 743079); details: BG1Luc4E2 cells, ERE-luciferase agonist, 22 h; note: nearly all actives have a fitted effect of over 20% in size
[8] = qHTS assay to identify small molecule antagonists of the estrogen receptor alpha (ER-alpha) signaling pathway using the BG1 cell line (AID 743080; calls by dose curve;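 note: BG1 cells stimulated with 17beta-estradiol alongside compound; nearly all actives have a fitted effect of over 25% in size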)
How it was run: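 BG1-Luc-4E2 cells (endogenous full-length ER-alpha, 4xERE luciferase) hormone-starved 5 days in charcoal-stripped FBS, plated 4,000/well for 24 h, then compound plus 17beta-estradiol for 21.5 h at 37 C; ONE-Glo luminescence read.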

[9] = qHTS assay to identify small molecule antagonists of the estrogen receptor alpha (ER-alpha) signaling pathway using the BG1 cell line - cell viability counter screen (AID 743081);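 note: compound given together with 17beta-estradiol as the ER stimulus; nearly all actives have a fitted effect of over 45% in size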
Aromatase (Homo sapiens) = Aromatase (Homo sapiens) (UniProt P11511); experiment: qHTS assay to identify aromatase inhibitors (AID 743083); note: nearly all actives have a fitted effect of over 55% in size
[10] = qHTS assay to identify aromatase inhibitors - cell viability counter screen (AID 743084);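 note: cells stimulated with testosterone during compound exposure; nearly all actives have a fitted effect of over 55% in size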
[11] = biological target: Aryl hydrocarbon receptor (Homo sapiens) (UniProt P35869); experiment: qHTS assay to identify small molecule that activate the aryl hydrocarbon receptor (AhR) signaling pathway (AID 743085);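 note: HG2L7.5c1 human HepG2 liver cells with stably integrated DRE-driven firefly reporter; nearly all actives have a fitted effect of over 15% in size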
How it was run: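 Measured in HG2L7.5c1 cells: CellTiter-Fluor signal (30 min incubation, 37C) for viability, then luciferase luminescence (30 min, room temperature). Compound contact time was 24 h at 37C, following a 5 h pre-incubation.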

[12] = qHTS assay to identify small molecule that activate the aryl hydrocarbon receptor (AhR) signaling pathway - cell viability counter screen (AID 743086);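 note: HepG2 liver cells carrying the AhR DRE luciferase reporter; nearly all actives have a fitted effect of over 45% in size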
How it was run: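 HepG2-AhR-luc (HG2L7.5c1) cells, 4000/well, were preincubated 5 h at 37C, exposed to compound in qHTS format for 24 hr at 37C, then given CellTiter-Fluor for 30 min; viability was read as fluorescence in the reporter wells.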

[13] = biological target: Peroxisome proliferator-activated receptor gamma (Homo sapiens) (UniProt P37231); experiment: qHTS assay to identify small molecule agonists of the peroxisome proliferator-activated receptor gamma (PPARg) signaling pathway (AID 743094; active = well fitted activation curve with a large enough effect in the signal ratio in the repeat runs, not every such curve was filed as active; the % refers to the signal ratio)
How it was run: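 HEK293H PPARg-bla cells, 5 h settle at 37C/5% CO2; compound (DMSO) 17 h, 37C; B/G FRET substrate 1 h RT; fluorescence intensity read-out. qHTS format.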

[14] = qHTS assay to identify small molecule antagonists of the peroxisome proliferator-activated receptor gamma (PPARg) signaling pathway - cell viability counter screen (AID 743194); details: Potency: co-treated with 50 nM rosiglitazone; note: nearly all actives have a fitted effect of over 55% in size
How it was run: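 PPARg-UAS-bla HEK293H cells were plated, rested 5 h at 37 C, then treated with compounds plus rosiglitazone (50 nM final) for 17 h at 37 C; viability was then read by CellTiter-Glo luminescence after 30 min at room temperature.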

[15] = qHTS assay for small molecule agonists of the antioxidant response element (ARE) signaling pathway (AID 743202; active = well fitted activation curve with a large enough effect in the signal ratio in the repeat runs, not every such curve was filed as active; the % refers to the signal ratio)
How it was run: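 Steps: seed ARE-bla HepG2 cells (2,000/well); incubate 5 h at 37 C; add compounds by pin tool; incubate 16 h at 37 C; add FRET substrate; read fluorescence after 2 h at RT.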

[16] = qHTS assay for small molecule agonists of the antioxidant response element (ARE) signaling pathway - cell viability counter screen (AID 743203; calls by dose curve; note: nearly all actives have a fitted effect of over 55% in size)
How it was run: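 Luminescence read-out (CellTiter-Glo, 30 min at room temperature) measured cell viability in the same wells as the ARE beta-lactamase reporter. HepG2 ARE-bla cells were treated with compounds for 16 hrs at 37C/5% CO2.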

[17] = qHTS assay for small molecule activators of the heat shock response signaling pathway - cell viability counter screen (AID 743209); note: nearly all actives have a fitted effect of over 50% in size
How it was run: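 HSE-bla HeLa; 1500 cells/well; overnight 37 C, 5% CO2; compound 5 h 37 C; LiveBLAzer B/G substrate 2.5 h RT; CellTiter-Glo 30 min RT; luminescence.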

[18] = qHTS assay for small molecule activators of the heat shock response signaling pathway (AID 743210; active = well fitted activation curve with a large enough effect in the signal ratio in the repeat runs, with a control signal flat, not every such curve was filed as active; the % refers to the signal ratio;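 note: HeLa cells with beta-lactamase reporter driven by heat shock elements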)
How it was run: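 Activation of heat shock element-controlled beta-lactamase expression is measured in HeLa cells by LiveBLAzer FRET fluorescence, with compound exposure lasting 5 h at 37 C and substrate loading 2.5 h at room temperature.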

[19] = biological target: Peroxisome proliferator-activated receptor gamma (Homo sapiens) (UniProt P37231); experiment: qHTS assay to identify small molecule antagonists of the peroxisome proliferator-activated receptor gamma (PPARg) signaling pathway (AID 743191; calls by dose curve; note: nearly all actives have a fitted effect of over 30% in size)
How it was run: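 GeneBLAzer PPARg UAS-bla HEK293H cells carrying a UAS-driven beta-lactamase reporter were plated at 3000 cells/well, preincubated 5 h at 37C, then given compound for 17 h at 37C; LiveBLAzer B/G FRET substrate was read after 1 h at room temperature.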
% is set by controls: 0 for no effect and ±100 for the full control effect.

Chain of Estrogen receptor (Homo sapiens) (P03372 whole entry, looked up): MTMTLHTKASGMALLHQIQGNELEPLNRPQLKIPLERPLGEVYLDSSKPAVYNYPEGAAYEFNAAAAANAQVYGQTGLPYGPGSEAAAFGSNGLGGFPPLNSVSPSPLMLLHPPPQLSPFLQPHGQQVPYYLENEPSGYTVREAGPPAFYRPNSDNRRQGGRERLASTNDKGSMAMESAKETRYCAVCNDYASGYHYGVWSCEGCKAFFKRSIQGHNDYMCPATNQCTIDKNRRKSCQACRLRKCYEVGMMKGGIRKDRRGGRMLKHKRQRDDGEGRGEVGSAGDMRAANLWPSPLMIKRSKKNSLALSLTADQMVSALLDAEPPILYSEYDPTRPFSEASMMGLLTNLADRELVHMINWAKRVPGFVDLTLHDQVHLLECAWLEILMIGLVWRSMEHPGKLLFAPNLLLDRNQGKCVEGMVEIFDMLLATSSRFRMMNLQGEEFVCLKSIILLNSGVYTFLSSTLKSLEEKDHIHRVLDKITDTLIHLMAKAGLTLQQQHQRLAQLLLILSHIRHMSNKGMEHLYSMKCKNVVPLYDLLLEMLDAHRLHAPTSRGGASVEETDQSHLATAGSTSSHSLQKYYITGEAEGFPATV
Chain of Peroxisome proliferator-activated receptor gamma (Homo sapiens) (P37231 whole entry, looked up): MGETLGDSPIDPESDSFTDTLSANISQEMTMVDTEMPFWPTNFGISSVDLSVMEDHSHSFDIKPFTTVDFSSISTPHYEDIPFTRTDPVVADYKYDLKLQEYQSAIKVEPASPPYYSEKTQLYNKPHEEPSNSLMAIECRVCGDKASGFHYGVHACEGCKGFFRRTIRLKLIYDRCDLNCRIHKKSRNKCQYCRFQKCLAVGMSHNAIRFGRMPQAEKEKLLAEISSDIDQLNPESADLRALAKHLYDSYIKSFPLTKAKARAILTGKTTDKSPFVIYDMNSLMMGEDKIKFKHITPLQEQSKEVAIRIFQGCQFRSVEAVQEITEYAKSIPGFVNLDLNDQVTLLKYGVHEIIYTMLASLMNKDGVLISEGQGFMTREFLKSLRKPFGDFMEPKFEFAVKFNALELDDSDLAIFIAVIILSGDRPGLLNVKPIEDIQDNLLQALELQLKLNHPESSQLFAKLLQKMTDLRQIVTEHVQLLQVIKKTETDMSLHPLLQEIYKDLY
Chain of Aryl hydrocarbon receptor (Homo sapiens) (P35869 whole entry, looked up): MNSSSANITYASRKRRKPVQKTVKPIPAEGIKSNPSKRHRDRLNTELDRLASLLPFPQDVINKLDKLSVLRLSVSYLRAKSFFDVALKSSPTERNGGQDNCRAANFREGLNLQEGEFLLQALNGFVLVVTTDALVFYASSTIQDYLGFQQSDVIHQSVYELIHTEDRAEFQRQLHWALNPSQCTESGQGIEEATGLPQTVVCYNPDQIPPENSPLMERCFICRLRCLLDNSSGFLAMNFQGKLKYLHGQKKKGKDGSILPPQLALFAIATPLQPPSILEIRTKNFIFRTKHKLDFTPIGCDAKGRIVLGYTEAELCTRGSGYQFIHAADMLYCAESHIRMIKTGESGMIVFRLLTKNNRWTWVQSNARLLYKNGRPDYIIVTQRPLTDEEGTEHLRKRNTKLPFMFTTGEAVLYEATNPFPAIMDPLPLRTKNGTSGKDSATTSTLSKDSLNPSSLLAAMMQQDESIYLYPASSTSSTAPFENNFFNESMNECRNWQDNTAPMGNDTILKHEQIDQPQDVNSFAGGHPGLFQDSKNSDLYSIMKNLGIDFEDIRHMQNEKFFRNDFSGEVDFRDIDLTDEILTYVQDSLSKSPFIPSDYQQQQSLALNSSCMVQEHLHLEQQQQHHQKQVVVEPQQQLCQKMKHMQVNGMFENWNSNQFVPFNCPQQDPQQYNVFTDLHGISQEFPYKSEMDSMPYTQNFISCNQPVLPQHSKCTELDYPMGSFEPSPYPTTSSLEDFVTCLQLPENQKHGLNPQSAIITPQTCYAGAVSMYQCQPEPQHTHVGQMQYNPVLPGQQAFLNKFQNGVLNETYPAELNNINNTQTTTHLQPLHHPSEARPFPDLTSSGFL
Chain of Aromatase (Homo sapiens) (P11511 whole entry, looked up): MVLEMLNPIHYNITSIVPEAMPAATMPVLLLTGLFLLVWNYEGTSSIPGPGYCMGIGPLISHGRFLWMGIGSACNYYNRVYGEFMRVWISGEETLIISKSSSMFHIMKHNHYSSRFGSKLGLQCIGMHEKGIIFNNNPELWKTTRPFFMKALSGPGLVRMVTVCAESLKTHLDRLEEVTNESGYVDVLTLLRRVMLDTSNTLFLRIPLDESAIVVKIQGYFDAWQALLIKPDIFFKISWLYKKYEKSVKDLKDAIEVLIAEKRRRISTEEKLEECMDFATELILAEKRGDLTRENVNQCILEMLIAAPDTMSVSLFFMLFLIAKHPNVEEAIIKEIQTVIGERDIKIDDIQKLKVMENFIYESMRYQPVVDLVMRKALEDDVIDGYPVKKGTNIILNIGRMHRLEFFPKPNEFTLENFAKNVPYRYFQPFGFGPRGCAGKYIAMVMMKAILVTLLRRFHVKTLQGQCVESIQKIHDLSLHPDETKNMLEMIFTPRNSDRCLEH

Cc1nnc2n1-c1sc(CCC(=O)N3CCOCC3)cc1C(c1ccccc1Cl)=NC2
inactive: Potency [1] | Potency [2] | Potency [3] | Potency [4] | outcome [5] | Potency [6] | activation ([7]; at 70.3 µM (top of the series)) -7.93% and -17.7% | Potency [8] | Potency [9] | Potency (Aromatase (Homo sapiens)) | Potency [10] | Potency [11] | outcome [12] | outcome [13] | Potency [14] | Potency [15] | Potency [16] | Potency [17] | outcome [18]

C[N+](=O)[O-]
inactive: Potency [1] | Potency [2] | Potency [3] | Potency [4] | outcome [5] | Potency [6] | activation ([7]; at 70.3 µM (top of the series)) 0.916% | Potency [8] | Potency [9] | Potency (Aromatase (Homo sapiens)) | Potency [10] | Potency [11] | outcome [12] | outcome [13] | Potency [19] | Potency [14] | Potency [16] | Potency [17]

COc1cc2c(cc1OC)[C@@]13CCN4CC5=CCO[C@H]6CC(=O)N2[C@H]1[C@H]6[C@H]5C[C@H]43
inactive: Potency [1] | Potency [2] | Potency [3] | Potency [4] | outcome [5] | Potency [6] | activation ([7]; at 70.3 µM (top of the series)) -4.94% | Potency [8] | Potency [9] | Potency (Aromatase (Homo sapiens)) | Potency [10] | Potency [11] | outcome [12] | outcome [13] | Potency [19] | Potency [14] | Potency [16] | outcome [18]

CC1CN1P(=O)(N1CC1C)N1CC1C (centres undefined)
inactive: Potency [1] | Potency [2] | Potency [3] | Potency [4] | outcome [5] | Potency [6] | activation ([7]; at 70.3 µM (top of the series)) -10.3% | Potency [8] | Potency [9] | Potency (Aromatase (Homo sapiens)) | Potency [10] | Potency [11] | outcome [12] | Potency [19] | Potency [14] | Potency [16] | Potency [17] | outcome [18]

CC(C)NCC(O)c1ccc(N)c(C#N)c1 (centres undefined)
inactive: Potency [1] | Potency [2] | Potency [3] | Potency [4] | outcome [5] | Potency [6] | activation ([7]; at 70.3 µM (top of the series)) -15.4% | Potency [8] | Potency [9] | Potency (Aromatase (Homo sapiens)) | Potency [10] | Potency [11] | outcome [12] | outcome [13] | Potency [19] | Potency [14] | Potency [15] | Potency [16] | Potency [17] | outcome [18]

CCC(=O)c1ccccc1
inactive: Potency [1] | Potency [2] | Potency [3] | Potency [4] | outcome [5] | Potency [6] | activation ([7]; at 70.3 µM (top of the series)) -1.07% | Potency [8] | Potency [9] | Potency (Aromatase (Homo sapiens)) | Potency [10] | Potency [11] | outcome [12] | outcome [13] | Potency [14] | Potency [15] | Potency [16] | Potency [17] | outcome [18]

N#CCBr
inactive: Potency [1] | Potency [2] | Potency [3] | Potency [4] | outcome [5] | Potency [6] | activation ([7]; at 95 µM (top of the series)) 0.199% | Potency [8] | Potency [9] | Potency (Aromatase (Homo sapiens)) | Potency [10] | Potency [11] | outcome [12] | Potency [14] | Potency [15] | Potency [16]

OC(Cn1cncn1)(c1ccc(F)cc1)c1ccccc1F (centres undefined)
inactive: Potency [1] | Potency [2] | Potency [3] | Potency [4] | outcome [5] | Potency [6] | activation ([7]; at 70.3 µM (top of the series)) -1% | Potency [8] | Potency [9] | Potency [10] | Potency [11] | outcome [12] | outcome [13] | Potency [19] | Potency [14] | Potency [15] | Potency [16] | Potency [17]

O=S(=O)(O)C(F)(F)C(F)(F)C(F)(F)C(F)(F)C(F)(F)C(F)(F)F
inactive: Potency [1] | Potency [2] | Potency [3] | Potency [4] | Potency [6] | activation ([7]; at 70.3 µM (top of the series)) -0.729% | Potency [8] | Potency [9] | Potency (Aromatase (Homo sapiens)) | Potency [11] | outcome [12] | outcome [13] | Potency [19] | Potency [16] | Potency [17] | outcome [18]

O=CNC(N1CCN(C(NC=O)C(Cl)(Cl)Cl)CC1)C(Cl)(Cl)Cl (centres undefined)
inactive: Potency [1] | Potency [2] | Potency [3] | Potency [4] | Potency [6] | activation ([7]; at 70.3 µM (top of the series)) -11.3% | Potency [8] | Potency [9] | Potency (Aromatase (Homo sapiens)) | Potency [10] | Potency [11] | outcome [12] | outcome [13] | Potency [19] | Potency [14] | Potency [16]

ClC(Cl)Br
inactive: Potency [1] | Potency [2] | Potency [3] | Potency [4] | outcome [5] | Potency [6] | Potency [8] | Potency [9] | Potency (Aromatase (Homo sapiens)) | Potency [10] | Potency [11] | outcome [12] | outcome [13] | Potency [19] | Potency [14] | Potency [15] | Potency [16] | Potency [17]

OC(c1ccc(F)cc1)(c1cncnc1)c1ccccc1Cl (centres undefined)
inactive: Potency [1] | Potency [2] | Potency [3] | Potency [4] | outcome [5] | Potency [8] | Potency [9] | Potency [10] | outcome [12] | outcome [13] | Potency [14] | Potency [16] | Potency [17] | outcome [18]
active: Potency [6] 49 µM [activator]

Oc1c(Cl)cccc1Cl
inactive: Potency [1] | Potency [2] | Potency [3] | outcome [5] | Potency [6] | activation ([7]; at 70.3 µM (top of the series)) 20.4% | Potency [8] | Potency [9] | Potency (Aromatase (Homo sapiens)) | Potency [10] | Potency [11] | outcome [12] | outcome [13] | Potency [19] | Potency [16] | Potency [17] | outcome [18]

Nc1cc2c3c(c1)C(c1ccccc1)=N[C@@H](NC(=O)c1cccnc1)C(=O)N3CC2
inactive: Potency [1] | Potency [2] | Potency [3] | Potency [4] | outcome [5] | Potency [6] | activation ([7]; at 70.3 µM (top of the series)) -22.1% | Potency [9] | Potency (Aromatase (Homo sapiens)) | Potency [10] | Potency [11] | outcome [12] | Potency [19] | Potency [14] | Potency [16] | Potency [17]

Cc1nc(N)nc(N)n1
inactive: Potency [1] | Potency [2] | Potency [3] | Potency [4] | outcome [5] | Potency [6] | activation ([7]; at 95 µM (top of the series)) 2.81% | Potency [8] | Potency [9] | Potency (Aromatase (Homo sapiens)) | Potency [10] | Potency [11] | outcome [12] | Potency [14] | Potency [16] | Potency [17] | outcome [18]

COC(=O)c1ccccc1S(=O)(=O)NC(=O)N(C)c1nc(C)nc(OC)n1
inactive: Potency [1] | Potency [2] | Potency [3] | Potency [4] | outcome [5] | Potency [6] | Potency [8] | Potency [9] | Potency (Aromatase (Homo sapiens)) | Potency [10] | Potency [11] | outcome [12] | outcome [13] | Potency [19] | Potency [15] | Potency [16] | Potency [17] | outcome [18]
